Values joined by “and” are separate entries in the source; they are usually repeats but may differ in a detail not shown here. Equal entries are not always repeated. Results filed as inconclusive are left out. Active and inactive are the calls of the source. Unless noted, the call rests on the fitted dose curve; in most records, active means well fitted curve in the direction sought with a large enough effect; inconclusive means small, poorly fitted or top-dose-only effect, or another doubt; inactive means no such curve, though single readings can be large; an effect the other way counts as inactive or inconclusive.
Columns and labels:
[1] = NS1 protein of Zika virus - qHTS assay to identify small molecule inhibitors in human HEK 293 cells (AID 1347053); further: series mostly up to about 46 µM; nearly all actives have a fitted effect of over 55% in size
Outline: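 HEK 293 cells pretreated with compound for 1 h, then infected with ZIKV MR766 (MOI 0.5) for 24 h at 37 C. NS1 detected by TR-FRET with two anti-NS1 antibodies; normalized to uninfected (0%) and infected (100%) wells.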

[2] = molecular target: T1, Tyrosine-protein phosphatase non-receptor type substrate 1 (Homo sapiens) + Leukocyte surface antigen CD47 (Homo sapiens) (UniProt P78324+Q08722); assay: CD47-SIRPalpha protein protein interaction - LANCE assay qHTS validation (AID 1347057; active means well fitted curve in the direction sought with a large enough effect in the signal ratio, with a control signal flat, not every such curve was filed as active; the % refers to the signal ratio; further: series mostly up to about 38 µM)
Outline: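 First, His-tagged CD47 and Eu-labelled anti-His antibody met the compound for 30 min; next, site-specifically biotinylated SIRPalpha was added for 30 min; finally streptavidin-APC was added before reading the TR-FRET ratio.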

[3] = molecular target: T1, Tyrosine-protein phosphatase non-receptor type substrate 1 (Homo sapiens) + Leukocyte surface antigen CD47 (Homo sapiens); assay: CD47-SIRPalpha protein protein interaction - HTRF assay qHTS validation (AID 1347058; active means well fitted curve in the direction sought with a large enough effect in the signal ratio, not every such curve was filed as active; the % refers to the signal ratio; further: series mostly up to about 38 µM)
Outline: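 TR-FRET read (Ch1/Ch2 ratio) of soluble extracellular CD47 and Avi-biotinylated SIRPalpha domains in PBS pH 7.4 with 0.05% IGEPAL; 7-point compound titration. Sequential 30 min room-temperature steps; non-biotinylated SIRPalpha as control inhibitor.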

[4] = molecular target: T1, Tyrosine-protein phosphatase non-receptor type substrate 1 (Homo sapiens) + Leukocyte surface antigen CD47 (Homo sapiens); assay: CD47-SIRPalpha protein protein interaction - Alpha assay qHTS validation (AID 1347059);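 further: bead proximity luminescence from CD47 binding SIRPalpha after compound preincubation with SIRPalpha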
Outline: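 Soluble extracellular domains: Avi-tag biotinylated SIRPalpha (25 nM) preincubated 30 min RT with compound, then 6His-CD47 (12.5 nM) 30 min; Ni-NTA acceptor and streptavidin donor beads (10 ug/mL) 30 min, AlphaScreen read. PBS pH 7.4, 0.05% IGEPAL.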

[5] = molecular target: Parathyroid hormone/parathyroid hormone-related peptide receptor (Homo sapiens) (UniProt Q03431); assay: qHTS for PTHR1 Agonists: Optimization Screen against the NCGC LOPAC library (AID 1347079);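 further: GloSensor cAMP luminescence in HEK-293 GP2 cells expressing human PTHR1 with IBMX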
Outline: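 Agonist readout: GloSensor cAMP luminescence, read after 15 min at room temperature. HEK-293-derived GP2 line carries PTHR1; compounds tested as a titration for 1 hr at 37C in presence of IBMX. M-PTH (1-15) served as control.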

[6] = qHTS for Inhibitors of the Functional Ribonucleoprotein Complex (vRNP) of Lassa (LASV) Arenavirus: LASV Primary Screen - GLuc reporter signal (AID 1347082; calls by dose curve; tested in HEK293 reporter line; further: nearly all actives have a fitted effect of over 60% in size; further: potency means the concentration at half of the fitted maximal effect)
[7] = qHTS for Inhibitors of the Functional Ribonucleoprotein Complex (vRNP) of Lassa (LASV) Arenavirus: Viability assay - alamar blue signal for LASV Primary Screen (AID 1347083; calls by dose curve; tested in HEK293 reporter line; further: series mostly up to about 57 µM; nearly all actives have a fitted effect of over 80% in size)
[8] = qHTS for Inhibitors of the Functional Ribonucleoprotein Complex (vRNP) of Lymphocytic Choriomeningitis Arenaviruses (LCMV): Viability assay - alamar blue signal for LCMV Primary Screen (AID 1347085; calls by dose curve; tested in HEK293 reporter line; further: series mostly up to about 57 µM; nearly all actives have a fitted effect of over 80% in size)
[9] = molecular target: Nucleoprotein (Lymphocytic choriomeningitis virus (strain Armstrong)) (UniProt P09992); assay: qHTS for Inhibitors of the Functional Ribonucleoprotein Complex (vRNP) of Lymphocytic Choriomeningitis Arenaviruses (LCMV): LCMV Primary Screen - GLuc reporter signal (AID 1347086; calls by dose curve; further: nearly all actives have a fitted effect of over 70% in size; further: potency means the concentration at half of the fitted maximal effect)
[10] = qHTS of pediatric cancer cell lines to identify multiple opportunities for drug repurposing: Primary screen for TC32 cells (AID 1347089); further: nearly all actives have a fitted effect of over 60% in size; further: potency means the concentration at half of the fitted maximal effect
Outline: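 TC32 cells, 500-1,000/well in growth medium, compound-treated 48 h at 37 °C; viability from CellTiter-Glo luminescence. Primary screen: MIPE 11-point (0.78 nM–46 µM final), NPC 8-point (0.59 nM–46 µM final); confirmatory at 11-point dilutions.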

[11] = qHTS of pediatric cancer cell lines to identify multiple opportunities for drug repurposing: Primary screen for DAOY cells (AID 1347090); further: nearly all actives have a fitted effect of over 55% in size; further: potency means the concentration at half of the fitted maximal effect
Outline: (§1)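 Eight- or eleven-point concentration series, 48 h treatment at 37 degrees C in growth media; readout CellTiter-Glo luminescence. Potency and efficacy were taken from the concentration-response curves.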

[12] = qHTS of pediatric cancer cell lines to identify multiple opportunities for drug repurposing: Primary screen for SJ-GBM2 cells (AID 1347091); further: potency means the concentration at half of the fitted maximal effect
Outline: as §1

[13] = qHTS of pediatric cancer cell lines to identify multiple opportunities for drug repurposing: Primary screen for A673 cells (AID 1347092); further: nearly all actives have a fitted effect of over 45% in size; further: potency means the concentration at half of the fitted maximal effect
Outline: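 A673 cells (500-1,000 cells/well) were treated 48 hours at 37 degrees C with compounds at 11-point (0.78 nM to 46 µM) or 8-point (0.59 nM to 46 µM) dilutions. Viability read by CellTiter-Glo luminescence; concentration-response curves fitted.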

[14] = qHTS of pediatric cancer cell lines to identify multiple opportunities for drug repurposing: Primary screen for SK-N-MC cells (AID 1347093); further: potency means the concentration at half of the fitted maximal effect
Outline: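 Metabolically active cells were quantified by ATP-dependent luminescence (CellTiter-Glo, 15 min at room temperature) following 48 h treatment. Cells had been plated at 500-1,000 per well and settled for 5 h beforehand.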

[15] = qHTS of pediatric cancer cell lines to identify multiple opportunities for drug repurposing: Primary screen for BT-37 cells (AID 1347094); further: potency means the concentration at half of the fitted maximal effect
Outline: (§2)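 500-1,000 cells/well; 5 h pre-incubation 37 °C/5% CO2; compound pinned; 48 h; CellTiter-Glo, 15 min RT; luminescence. MIPE 11-pt from 0.78 nM, NPC 8-pt from 0.59 nM final. Bortezomib 2.3 µM final as positive control.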

[16] = qHTS of pediatric cancer cell lines to identify multiple opportunities for drug repurposing: Primary screen for NB-EBc1 cells (AID 1347095); further: potency means the concentration at half of the fitted maximal effect
Outline: as §2

[17] = qHTS of pediatric cancer cell lines to identify multiple opportunities for drug repurposing: Primary screen for U-2 OS cells (AID 1347096); further: nearly all actives have a fitted effect of over 50% in size; further: potency means the concentration at half of the fitted maximal effect
Outline: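 Cells (500-1,000/well) in growth media were settled 5 h at 37 degrees C, then given compounds for 48 h. Viability was read as CellTiter-Glo luminescence. Primary runs used MIPE at 11 points (0.78 nM-46 µM) and NPC at 8 points (0.59 nM-46 µM); follow-ups used 11 points.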

[18] = qHTS of pediatric cancer cell lines to identify multiple opportunities for drug repurposing: Primary screen for SK-N-SH cells (AID 1347098); further: nearly all actives have a fitted effect of over 65% in size; further: potency means the concentration at half of the fitted maximal effect
Outline: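 Cells (500-1,000/well) rested 5 h, then received compounds for 48 h; metabolically active cells were measured by CellTiter-Glo luminescence. Final concentrations spanned up to 46 µM (MIPE, 11-point) or 0.59 nM-46 µM (NPC, 8-point) in primary screens, 11-point in follow-ups.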

[19] = molecular target: Atrial natriuretic peptide receptor 1 (Homo sapiens) (UniProt P16066); assay: Natriuretic polypeptide receptor (hNpr1) antagonism - Pilot screen (AID 1347049; calls by dose curve;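 further: agonist-evoked cGMP luminescence read 20 min after hNppA addition; series mostly up to about 58 µM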)
Outline: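 HEK293 cells co-expressing hNpr1 and the GloSensor pGS-40F cGMP luciferase sensor were preloaded with 2% GloSensor reagent for 2 h. Compounds were added for 30 min at room temperature, then cells were stimulated with 0.1 nM hNppA for 20 min before luminescence readout.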

[20] = qHTS of pediatric cancer cell lines to identify multiple opportunities for drug repurposing: Primary screen for Saos-2 cells (AID 1347097); further: nearly all actives have a fitted effect of over 40% in size; further: potency means the concentration at half of the fitted maximal effect
Outline: as §2

Measured: Potency

Sequence of Nucleoprotein (Lymphocytic choriomeningitis virus (strain Armstrong)) (P09992 whole entry, looked up): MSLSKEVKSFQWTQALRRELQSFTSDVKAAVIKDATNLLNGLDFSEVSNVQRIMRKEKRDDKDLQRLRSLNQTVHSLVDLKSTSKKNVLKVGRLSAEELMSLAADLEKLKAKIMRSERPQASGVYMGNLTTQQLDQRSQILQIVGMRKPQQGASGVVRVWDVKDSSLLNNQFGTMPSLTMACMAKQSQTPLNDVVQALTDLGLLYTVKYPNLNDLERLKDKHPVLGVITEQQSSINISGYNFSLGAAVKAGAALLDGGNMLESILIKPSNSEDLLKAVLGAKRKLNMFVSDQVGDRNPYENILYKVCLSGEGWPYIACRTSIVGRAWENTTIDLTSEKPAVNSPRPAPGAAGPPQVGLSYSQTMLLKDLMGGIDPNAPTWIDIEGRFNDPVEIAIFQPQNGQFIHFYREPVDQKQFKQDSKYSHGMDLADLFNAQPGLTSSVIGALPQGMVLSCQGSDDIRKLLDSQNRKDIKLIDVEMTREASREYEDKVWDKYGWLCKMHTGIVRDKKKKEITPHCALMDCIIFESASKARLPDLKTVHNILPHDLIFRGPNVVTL
Sequence of Atrial natriuretic peptide receptor 1 (Homo sapiens) (P16066 whole entry, looked up): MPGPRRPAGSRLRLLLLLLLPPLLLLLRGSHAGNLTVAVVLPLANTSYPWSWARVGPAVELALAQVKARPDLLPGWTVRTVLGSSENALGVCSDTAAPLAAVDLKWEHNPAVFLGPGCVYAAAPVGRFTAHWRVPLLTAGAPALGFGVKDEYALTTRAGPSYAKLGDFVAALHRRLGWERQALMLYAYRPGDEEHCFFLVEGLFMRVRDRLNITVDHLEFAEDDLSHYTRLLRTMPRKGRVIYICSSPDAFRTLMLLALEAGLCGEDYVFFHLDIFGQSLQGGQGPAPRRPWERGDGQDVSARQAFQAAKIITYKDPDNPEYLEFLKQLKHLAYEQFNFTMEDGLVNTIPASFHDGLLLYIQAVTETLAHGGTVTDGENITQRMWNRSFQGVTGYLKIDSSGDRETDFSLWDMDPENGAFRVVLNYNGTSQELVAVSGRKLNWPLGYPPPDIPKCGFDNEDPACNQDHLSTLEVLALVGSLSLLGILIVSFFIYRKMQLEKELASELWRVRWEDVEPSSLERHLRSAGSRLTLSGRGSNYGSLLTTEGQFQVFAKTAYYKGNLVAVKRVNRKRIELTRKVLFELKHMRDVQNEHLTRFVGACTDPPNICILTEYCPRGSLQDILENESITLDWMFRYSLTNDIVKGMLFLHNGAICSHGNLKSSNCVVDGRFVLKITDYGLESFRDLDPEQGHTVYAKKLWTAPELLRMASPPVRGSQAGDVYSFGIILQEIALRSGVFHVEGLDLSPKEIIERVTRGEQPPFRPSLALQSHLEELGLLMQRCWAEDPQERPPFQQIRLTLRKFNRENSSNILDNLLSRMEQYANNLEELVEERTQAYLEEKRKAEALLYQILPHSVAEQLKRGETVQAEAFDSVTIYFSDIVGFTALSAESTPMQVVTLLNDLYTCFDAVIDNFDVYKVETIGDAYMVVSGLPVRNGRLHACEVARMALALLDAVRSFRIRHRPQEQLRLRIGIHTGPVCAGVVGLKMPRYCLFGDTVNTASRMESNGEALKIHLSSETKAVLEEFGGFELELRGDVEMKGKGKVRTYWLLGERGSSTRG
T1 sequence (P78324 whole entry, looked up): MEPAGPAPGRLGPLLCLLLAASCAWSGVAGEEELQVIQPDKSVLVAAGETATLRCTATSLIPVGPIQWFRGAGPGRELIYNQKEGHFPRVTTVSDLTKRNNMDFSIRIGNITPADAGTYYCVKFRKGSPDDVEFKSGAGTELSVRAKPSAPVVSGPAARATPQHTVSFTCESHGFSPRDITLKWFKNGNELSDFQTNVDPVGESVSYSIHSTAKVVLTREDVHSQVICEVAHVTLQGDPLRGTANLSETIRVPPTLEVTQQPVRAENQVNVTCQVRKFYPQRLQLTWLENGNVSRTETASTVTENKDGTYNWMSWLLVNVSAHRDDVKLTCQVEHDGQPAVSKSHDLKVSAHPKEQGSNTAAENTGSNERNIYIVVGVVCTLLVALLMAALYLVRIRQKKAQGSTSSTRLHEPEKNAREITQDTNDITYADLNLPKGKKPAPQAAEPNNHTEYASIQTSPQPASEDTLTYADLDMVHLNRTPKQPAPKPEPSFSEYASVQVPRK
T1 sequence (Q08722 whole entry, looked up): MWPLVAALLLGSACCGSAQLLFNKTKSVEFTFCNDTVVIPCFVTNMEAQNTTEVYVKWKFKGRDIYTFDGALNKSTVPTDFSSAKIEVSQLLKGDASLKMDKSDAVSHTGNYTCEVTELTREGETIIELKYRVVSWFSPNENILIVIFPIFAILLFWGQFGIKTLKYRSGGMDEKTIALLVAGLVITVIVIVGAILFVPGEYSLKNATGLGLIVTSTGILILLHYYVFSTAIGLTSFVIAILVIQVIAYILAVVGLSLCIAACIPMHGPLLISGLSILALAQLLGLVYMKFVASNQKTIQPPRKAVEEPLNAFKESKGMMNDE
Sequence of Parathyroid hormone/parathyroid hormone-related peptide receptor (Homo sapiens) (Q03431 whole entry, looked up): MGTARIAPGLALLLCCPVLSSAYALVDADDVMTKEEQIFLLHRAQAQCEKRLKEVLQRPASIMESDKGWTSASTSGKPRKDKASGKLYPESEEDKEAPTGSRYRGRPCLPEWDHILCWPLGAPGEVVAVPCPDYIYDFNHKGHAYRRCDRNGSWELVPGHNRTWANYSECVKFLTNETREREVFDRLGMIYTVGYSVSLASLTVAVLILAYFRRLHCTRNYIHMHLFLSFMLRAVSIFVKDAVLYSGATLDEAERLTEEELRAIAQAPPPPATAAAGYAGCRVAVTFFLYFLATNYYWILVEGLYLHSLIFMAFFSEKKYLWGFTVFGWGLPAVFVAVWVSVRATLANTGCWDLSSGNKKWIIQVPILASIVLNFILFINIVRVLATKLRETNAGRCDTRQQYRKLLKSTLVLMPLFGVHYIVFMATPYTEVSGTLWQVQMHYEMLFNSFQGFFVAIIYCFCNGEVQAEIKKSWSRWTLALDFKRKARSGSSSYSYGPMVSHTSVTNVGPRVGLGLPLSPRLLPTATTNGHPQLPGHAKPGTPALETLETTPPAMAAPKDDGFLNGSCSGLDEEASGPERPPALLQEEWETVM

CC(=O)[C@H]1CC[C@H]2[C@@H]3CC[C@H]4C[C@](C)(O)CC[C@]4(C)[C@H]3CC[C@]12C
not listed: [19] | [20]
inactive: all other assays above

COc1ccc(C(CN(C)C)C2(O)CCCCC2)cc1 (configuration not stated)
not listed: [2] | [3] | [4] | [14] | [20]
inactive: all other assays above

CCCN1CCC[C@@H]2Cc3[nH]ncc3C[C@H]21
not listed: [20]
inactive: all other assays above

O=C1NCN(c2ccccc2)C12CCN(CC1COc3ccccc3O1)CC2 (configuration not stated)
not listed: [20]
inactive: all other assays above

O=c1[nH]c2ccccc2n1C1CCN(CCCC(c2ccc(F)cc2)c2ccc(F)cc2)CC1
inactive: [1] | [2] | [3] | [4] | [5] | [7] | [8] | [10] | [17]
active: [14] 16.8 µM | [18] 27.3 µM

NCC(O)c1ccc(O)cc1 (configuration not stated)
not listed: [20]
inactive: all other assays above

Fc1ccc(C(OCCN2CCN(CCCc3ccccc3)CC2)c2ccc(F)cc2)cc1
inactive: [19] | [2] | [3] | [4] | [5]
active: [6] 34.3 µM | [9] 30.6 µM | [10] 13.1 µM | [11] 23.5 µM | [12] 20.9 µM and 16.8 µM | [13] 14.8 µM | [14] 9.35 µM and 10.6 µM | [15] 21.7 µM and 24.6 µM | [16] 23.7 µM | [17] 23.5 µM | [20] 14.8 µM and 15 µM | [18] 9.7 µM

O=C(NC(O)C(Cl)(Cl)Cl)NC(O)C(Cl)(Cl)Cl (configuration not stated)
not listed: [2] | [3] | [4] | [5] | [18] | [19] | [20]
inactive: all other assays above

c1ccc(C2CC2)c(OCC2=NCCN2)c1
not listed: [20]
inactive: all other assays above

CC(=O)[C@H]1CC[C@H]2[C@@H]3CC[C@H]4C[C@H](O)CC[C@]4(C)[C@H]3C(=O)C[C@]12C
not listed: [20]
inactive: all other assays above

CC[C@@H](CO)NC(=O)[C@@H]1C=C2c3cccc4c3c(cn4C)C[C@H]2N(C)C1
not listed: [1] | [2] | [3] | [13]
inactive: all other assays above

NN=C(N)N
not listed: [20]
inactive: all other assays above

N#CC(C#N)=Cc1ccc(O)c(O)c1
active: [14] 13.3 µM
not listed: [3] | [10] | [13] | [15] | [16] | [20]
inactive: all other assays above

CC(CCc1ccccc1)NC(C)C(O)c1ccc(O)cc1 (configuration not stated)
not listed: [14]
inactive: all other assays above
